Here are results for 40 compounds from PubChem BioAssay (Tox21).

Inconclusive results are not listed. Entries that show only a call come without a potency. Active and inactive are the calls of the source. The call rests on the fitted dose curve; in most records, active means well fitted cell-killing curve with a large enough effect in the repeat runs; inconclusive means weak or mixed curves, or effect the other way; inactive means flat fitted curve, though single readings scatter.
Potency means the concentration at half of the fitted maximal effect.

The nature of this assay: Nuclear factor erythroid 2-related factor 2/antioxidant responsive element (Nrf2/ARE) small molecule agonists: qHTS cell viability counter screen in human keratinocytes (AID 1919968). Further: nearly all actives have a fitted effect of over 55% in size. The settings on record: KeratinoSens HaCaT ARE cells viability, CellTiter-Fluor, 24 h; series mostly up to 92.4 µM. An excerpt: U.S. Tox21 Program National Center for Advancing Translational Sciences [NCATS] Division of Preclinical Innovation [DPI] U.S. Environmental Protection Agency [EPA] National Institutes of Environmental Health Sciences [NIEHS] National Toxicology Program [NTP] U.S. Food and Drug Administration [FDA] Tox21 Assay Overview: Oxidative stress has been implicated in the pathogenesis of a variety of diseases ranging from cancer to neurodegeneration. The antioxidant response element (ARE) signaling pathway plays an important role in the amelioration of oxidative stress. The KeratinoSens (Givaudan, Switzerland) is an in vitro test method which quantifies luciferase induction as a measure of activation of Keap1-Nrf2-antioxidationt/electrophile response element (ARE) dependant pathway in HaCaT human keratinocytes stably transfected with a selectable plasmid. The KeratinoSens assay is a cell-based assay with a reporter cell line to detect potential skin sensitizers by their ability to induce the Nrf2/ARE-response. The activation of the report gene under culture conditions can be detected by ONE-Glo Luciferase Assay System (Promega, Madison, WI). This cell line has been used to screen the Tox21 10K compound library to identify agonists that induce oxidative stress. The cytotoxicity of the Tox21 compound library against the KS-ARE cell line was tested in parallel by measuring the cell viability using CellTiter- Fluor assay system (Promega, Madison, WI) in the same wells.
Tox21 Assay Protocol Summary: HaCaT derived cell line KeratinoSens were dispensed at 1,500 cells/5uL/well in 1536-well white wall/solid bottom plates using a Multidrop Combi (ThermoFisher Scientific, Waltham, MA) dispenser. After the assay plates were incubated at 37 C/5% CO2 for 5 h, 23 nL of compounds dissolved in DMSO, positive controls or DMSO only was transferred to the assay plate by a pintool workstation (Kalypsys, San Diego, CA). The plates were incubated at 37 C/5% CO2 for 23 h, followed by addition of 1uL/well of CellTiter-Fluor reagent into the assay plates using a Flying Reagent Dispenser (Aurora Discovery, San Diego, CA) for cell viability readout that measures cytotoxicity. After 1 h incubation at 37 C/5% CO2 the fluorescence intensity was measured using a ViewLux (PerkinElmer, Shelton, CT) plate reader.
A general note: In qHTS, concentration-response curves come from the screen itself.
As for `CCOc1ccc2c(c1)C(C)CC(C)(C)N2` (stereo not given), the Potency result is “inactive”.

In the case of `CC(C)CCC(=O)CCC(C)C`, the Potency entry was “inactive”. With `O=C(NS(=O)(=O)/C=C/c1cccs1)c1ccc(F)cc1Br`, the Potency result is “inactive”. In the case of `SCCOCCOCCS` it was “inactive”; in that of `CCOC(=O)CC(=O)C(=O)OCC`, “inactive”.

In the case of `COC(=O)C1=C(C)NC(C)=C(C(=O)OCCc2ccc(N3CCN(C(c4ccccc4)c4ccccc4)CC3)cc2)C1c1cccc([N+](=O)[O-])c1` (stereo not given), the Potency result is “inactive”. Regarding `CC/C=C/CCCCCCCCCCOC(C)=O`, the Potency result was “inactive”. In the case of `CC(C)c1ccc2c(c1)CC[C@H]1[C@](C)(CN)CCC[C@]21C` it was 12.2 µM (active). Take `OCCN1CCOCC1`: the Potency entry is “inactive”. With `Fc1ccc(C(c2ccc(F)cc2)N2CCN(C/C=C/c3ccccc3)CC2)cc1` the figure was 16.8 µM (active); with `CC(C)COCC(CN(Cc1ccccc1)c1ccccc1)N1CCCC1` (stereo not given), 26.6 µM (active); with `CCCc1ncc(C[n+]2ccccc2C)c(N)n1`, “inactive”. Regarding `CCCCN(CCN(CCCC)C(=O)N1CCOCC1)C(=O)N1CCOCC1`, the Potency was 29.8 µM (active). In the case of `COc1cc(Cl)c(OC)cc1N` it was “inactive”. Regarding `O[Si](c1ccccc1)(c1ccccc1)c1ccccc1`, the Potency result was “inactive”. `CC(C)(C)c1ccc(C(=O)CCCN2CCC(OC(c3ccccc3)c3ccccc3)CC2)cc1`: the Potency was 6.68 µM (active). With `Oc1ccccc1-c1nnco1` the entry was “inactive”; with `CCCCC(CC)CNCC(CC)CCCC` (stereo not given), “inactive”.

Turning to `Cc1ccc2nc(-c3ccc(N)cc3)sc2c1S(=O)(=O)O`, the Potency result was “inactive”.

Regarding `CC(=O)OCC(=O)[C@@]1(O)[C@H](OC(C)=O)C[C@H]2[C@@H]3CCC4=CC(=O)C=C[C@]4(C)[C@@]3(F)[C@@H](O)C[C@@]21C`, the Potency result is “inactive”. With `COC(=O)C1=C(C)NC(C)=C(C(=O)OCC(C)=O)C1c1ccccc1[N+](=O)[O-]` (stereo not given), the Potency entry is “inactive”.

As for `CCN1CCC[C@H]1CNC(=O)c1c(OC)ccc(Br)c1OC`, the Potency entry is “inactive”. With `CC(=O)O[Si](C)(OC(C)=O)OC(C)=O`, the Potency entry is “inactive”. In the case of `C/C=C/C=C/C=O` it was “inactive”; in that of `O=Cc1ccccc1S(=O)(=O)O`, “inactive”. With `COC(=O)CC(C)=O` the entry was “inactive”; with `CCCCOc1ccc(N)cc1`, “inactive”. For the compound `CCOc1ccc(NC(=O)CC(C)=O)cc1`, the Potency entry is “inactive”. In the case of `O=C(c1ccccc1)c1cc(Cl)ccc1O` it was “inactive”. For the compound `Cc1nc2ccc(CN(C)c3ccc(C(=O)N[C@@H](CCC(=O)O)C(=O)O)s3)cc2c(=O)[nH]1`, the Potency entry is “inactive”. As to `Cc1c(-c2ccccc2)oc2c(C(=O)OCCN3CCCCC3)cccc2c1=O`, the Potency result was “inactive”. In the case of `CCCCNC1CC(C)(C)NC(C)(C)C1`, the Potency entry is “inactive”. In the case of `N=C(N)N` it was “inactive”; in that of `C=CC(C)=CCC=C(C)C`, “inactive”; in that of `CCCCCCCCCCCCCCC`, “inactive”.

Take `C/C=C1/C(=O)C[C@H]2[C@@H]3CCC4=CC(=O)CC[C@]4(C)[C@H]3CC[C@]12C`: the Potency entry is “inactive”. With `CCCCCCOC(=O)NC(=N)c1ccc(NCc2nc3cc(C(=O)N(CCC(=O)OCC)c4ccccn4)ccc3n2C)cc1`, the Potency result was “inactive”. With `Cc1cc(Cl)c(C)cc1Cl`, the Potency result is “inactive”. Take `CCC(C)COC(C)=O` (stereo not given): the Potency entry is “inactive”. As for `O=C1CCCC(=O)O1`, the Potency result is “inactive”.
